Data: the supplement of paper PMC10849652
About 8,800 targets were measured; listed, in parts, are those with a hit and a random draw of the rest. About 0.5% of all pairs of compound and target were hits.

How the values were obtained:
Assay in all cases: log2 fold change, soluble protein after heating vs DMSO (PISA); higher = thermal stabilisation; K562 lysate, 10 uM; active = over 0.2 and 3.5 SD of the protein, either way, in both replicates (recomputed)
erlotinib = compound: C#Cc1cccc(Nc2ncnc3cc(OCCOC)c(OCCOC)cc23)c1 [erlotinib]
Summary of the method: (§1)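 The values are log-two fold changes in thermal stability compared with solvent controls and come from duplicates. They were obtained by TMTpro 16plex LC-MS/MS, with channel sums equalised, on the supernatant after 21,000xg for 90 min. That supernatant came from crude K562 extract at 1 mg/mL protein treated with 10 μM compound for 30 min, heated for 3 min across 48°C-58°C, pooled and brought to 0.5% NP-40 at 4°C.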

[1] = compound: C/C(=N\NC(=O)C1=CC(=CC=C1)S(=O)(=O)N2CCOCC2)/C3=C(C=CC(=C3)Cl)O
Summary of the method: as §1

[2] = compound: C1=CC(=CC=C1C2=NC3=C(N2)C=C(C=C3)C(=O)N)OC4=CC=C(C=C4)Cl
Summary of the method: as §1

[3] = compound: C1=CC2=C(C=CC(=C2)/C=C\3/C(=O)NC(=NCC4=CC=CS4)S3)N=C1
Summary of the method: as §1

[4] = compound: C1=CC2=NC=CN=C2C=C1/C=C/3\C(=O)NC(=O)S3
Summary of the method: as §1

[5] = compound: C1=CC=C(C=C1)C2=NC(=C(N2)C3=CC=NC=C3)C4=CC(=C(C=C4)Cl)O
Summary of the method: as §1

[6] = compound: C1=CC=C2C(=C1)C3=NNC4=CC=CC(=C43)C2=O
Summary of the method: as §1

[7] = compound: C1CCN(C1)C(=O)NC2=CC=CC(=C2)NC3=NC=C(C(=N3)NCCC4=CN=CN4)Br
Summary of the method: as §1

[8] = compound: C1CN(CCC1(CC2=CC=C(C=C2)Cl)N)C3=NC=NC4=C3C=CN4
Summary of the method: as §1

IRAK-1-4 Inhibitor I = compound: C1COCCN1CCN2C3=CC=CC=C3N=C2NC(=O)C4=CC(=CC=C4)[N+](=O)[O-] [IRAK-1-4 Inhibitor I]
Summary of the method: as §1

ibrutinib = compound: C=CC(=O)N1CCC[C@@H](n2nc(-c3ccc(Oc4ccccc4)cc3)c3c(N)ncnc32)C1 [ibrutinib]
Summary of the method: as §1

[9] = compound: CC(=O)c1cnc2ccc(-c3cc(Cl)c(O)c(Cl)c3)nc2c1N[C@H]1CC[C@H](CN(C)C)CC1
Summary of the method: as §1

ralimetinib = compound: CC(C)(C)Cn1c(N)nc2ccc(-c3[nH]c(C(C)(C)C)nc3-c3ccc(F)cc3)nc21 [ralimetinib]
Summary of the method: as §1

[10] = compound: CC(C)(O)CC(=O)NCCn1ccc2ncnc(Nc3ccc(Oc4cccc(C(F)(F)F)c4)c(Cl)c3)c21
Summary of the method: as §1

[11] = compound: CC(C)C1=C2N=C(C=C(N2N=C1)NCC3=CC=CC=C3)NCCCCCCN
Summary of the method: as §1

[12] = compound: CC1=C(C(CC(=O)N1)C2=CC=C(C=C2)C(F)(F)F)C(=O)NC3=C(C=C4C(=C3)C=NN4)F
Summary of the method: as §1

[13] = compound: CC1=C(C2=C(C=C1)C(=O)C3=CC=CC=C3N2CCCN)C
Summary of the method: as §1

[14] = compound: CC1=C(C=C(C=C1)NC(=O)C2=CC(=CC=C2)C(C)(C)C#N)NC3=CC4=C(C=C3)N=CN(C4=O)C
Summary of the method: as §1

[15] = compound: CC1=C(C=C(C=C1)NC(=O)C2=CC(=CC=C2)N(C)C)NC(=O)C3=CC=C(C=C3)O
Summary of the method: as §1

[16] = compound: CC1=CC=C(C=C1)SC2=C3C=C(SC3=CN=C2)C(=O)N
Summary of the method: as §1

Measured: log2 fold change

GAMT (UniProt Q14353)
inactive: erlotinib 0.018 | [1] -0.008 | [2] 0.033 | [3] -0.008 | [4] -0.01 | [5] -0.016 | [6] 0.036 | [7] 0.035 | [8] 0.066 | IRAK-1-4 Inhibitor I -0.001 | ibrutinib 0.029 | [9] -0.008 | ralimetinib 0.019 | [10] 0.013 | [11] -0.041 | [12] 0.071 | [13] -0.009 | [14] -0.003 | [15] -0.003 | [16] 0.005

FIBP (UniProt O43427)
inactive: erlotinib -0.071 | [1] -0.027 | [2] 0.022 | [3] 0.067 | [4] 0.018 | [5] 0.041 | [6] 0.079 | [7] -0.064 | [8] 0.029 | IRAK-1-4 Inhibitor I 0.006 | ibrutinib 0.015 | [9] 0.02 | ralimetinib 0.032 | [10] -0.026 | [11] 0.028 | [12] 0.057 | [13] 0.036 | [14] 0.01 | [15] 0.024 | [16] 0.011

EIF1 (UniProt P41567)
UniProt P41567, sequence (P41567 whole entry, looked up): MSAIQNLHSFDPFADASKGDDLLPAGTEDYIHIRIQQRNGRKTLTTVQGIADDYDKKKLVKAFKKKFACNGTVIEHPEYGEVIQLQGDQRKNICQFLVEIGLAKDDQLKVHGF
inactive: erlotinib -0.006 | [1] -0.022 | [2] 0.063 | [3] -0.031 | [4] -0.004 | [5] 0.044 | [6] 0.011 | [7] -0.027 | [8] -0.023 | IRAK-1-4 Inhibitor I 0.02 | ibrutinib 0.026 | [9] 0.015 | ralimetinib -0.016 | [10] 0.011 | [11] 0 | [12] -0.114 | [13] 0.059 | [14] 0.045 | [15] -0.043 | [16] -0.037

FTSJ3 (UniProt Q8IY81)
UniProt Q8IY81, sequence (Q8IY81 whole entry, looked up): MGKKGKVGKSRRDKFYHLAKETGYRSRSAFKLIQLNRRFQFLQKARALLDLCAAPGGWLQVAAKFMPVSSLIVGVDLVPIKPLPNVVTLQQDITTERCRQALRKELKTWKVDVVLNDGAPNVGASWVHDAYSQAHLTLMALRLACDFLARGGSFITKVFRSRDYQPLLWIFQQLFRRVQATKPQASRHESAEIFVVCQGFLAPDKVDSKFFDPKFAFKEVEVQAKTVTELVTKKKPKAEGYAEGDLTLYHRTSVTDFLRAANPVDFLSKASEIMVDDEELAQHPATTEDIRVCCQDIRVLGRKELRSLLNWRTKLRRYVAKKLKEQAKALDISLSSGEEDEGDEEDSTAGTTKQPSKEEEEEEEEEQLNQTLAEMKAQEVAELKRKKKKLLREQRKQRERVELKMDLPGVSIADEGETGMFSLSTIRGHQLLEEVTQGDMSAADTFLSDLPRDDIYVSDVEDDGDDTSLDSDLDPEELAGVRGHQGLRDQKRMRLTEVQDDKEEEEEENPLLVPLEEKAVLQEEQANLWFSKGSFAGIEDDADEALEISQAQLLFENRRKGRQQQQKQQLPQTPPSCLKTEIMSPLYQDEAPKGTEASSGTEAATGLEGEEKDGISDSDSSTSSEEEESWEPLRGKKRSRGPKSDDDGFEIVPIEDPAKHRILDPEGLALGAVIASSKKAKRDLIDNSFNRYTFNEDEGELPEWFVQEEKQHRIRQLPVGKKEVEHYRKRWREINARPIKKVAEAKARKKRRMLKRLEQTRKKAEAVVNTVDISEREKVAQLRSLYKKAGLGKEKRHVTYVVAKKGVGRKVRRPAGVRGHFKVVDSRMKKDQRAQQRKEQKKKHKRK
inactive: erlotinib 0.064 | [1] -0.157 | [2] 0.002 | [3] -0.014 | [4] -0.028 | [5] 0.025 | [6] 0.065 | [7] 0.012 | [8] 0.022 | IRAK-1-4 Inhibitor I -0.018 | ibrutinib 0.05 | [9] 0.005 | ralimetinib 0.026 | [10] -0.033 | [11] 0.086 | [12] 0.016 | [13] -0.037 | [14] -0.01 | [15] 0.002 | [16] 0.04

FAT2 (UniProt Q9NYQ8)
inactive: erlotinib 0.215 | [1] -0.092 | [2] -0.311 | [3] 0.038 | [4] -0.076 | [5] -0.135 | [6] -0.147 | [7] -0.007 | [8] 0.01 | IRAK-1-4 Inhibitor I -0.016 | ibrutinib 0.01 | [9] 0.057 | ralimetinib -0.156 | [10] -0.123 | [11] -0.314 | [12] -0.019 | [14] 0.166 | [15] 0.038 | [16] -0.023

FANCI (UniProt Q9NVI1)
UniProt Q9NVI1, sequence (Q9NVI1 whole entry, looked up): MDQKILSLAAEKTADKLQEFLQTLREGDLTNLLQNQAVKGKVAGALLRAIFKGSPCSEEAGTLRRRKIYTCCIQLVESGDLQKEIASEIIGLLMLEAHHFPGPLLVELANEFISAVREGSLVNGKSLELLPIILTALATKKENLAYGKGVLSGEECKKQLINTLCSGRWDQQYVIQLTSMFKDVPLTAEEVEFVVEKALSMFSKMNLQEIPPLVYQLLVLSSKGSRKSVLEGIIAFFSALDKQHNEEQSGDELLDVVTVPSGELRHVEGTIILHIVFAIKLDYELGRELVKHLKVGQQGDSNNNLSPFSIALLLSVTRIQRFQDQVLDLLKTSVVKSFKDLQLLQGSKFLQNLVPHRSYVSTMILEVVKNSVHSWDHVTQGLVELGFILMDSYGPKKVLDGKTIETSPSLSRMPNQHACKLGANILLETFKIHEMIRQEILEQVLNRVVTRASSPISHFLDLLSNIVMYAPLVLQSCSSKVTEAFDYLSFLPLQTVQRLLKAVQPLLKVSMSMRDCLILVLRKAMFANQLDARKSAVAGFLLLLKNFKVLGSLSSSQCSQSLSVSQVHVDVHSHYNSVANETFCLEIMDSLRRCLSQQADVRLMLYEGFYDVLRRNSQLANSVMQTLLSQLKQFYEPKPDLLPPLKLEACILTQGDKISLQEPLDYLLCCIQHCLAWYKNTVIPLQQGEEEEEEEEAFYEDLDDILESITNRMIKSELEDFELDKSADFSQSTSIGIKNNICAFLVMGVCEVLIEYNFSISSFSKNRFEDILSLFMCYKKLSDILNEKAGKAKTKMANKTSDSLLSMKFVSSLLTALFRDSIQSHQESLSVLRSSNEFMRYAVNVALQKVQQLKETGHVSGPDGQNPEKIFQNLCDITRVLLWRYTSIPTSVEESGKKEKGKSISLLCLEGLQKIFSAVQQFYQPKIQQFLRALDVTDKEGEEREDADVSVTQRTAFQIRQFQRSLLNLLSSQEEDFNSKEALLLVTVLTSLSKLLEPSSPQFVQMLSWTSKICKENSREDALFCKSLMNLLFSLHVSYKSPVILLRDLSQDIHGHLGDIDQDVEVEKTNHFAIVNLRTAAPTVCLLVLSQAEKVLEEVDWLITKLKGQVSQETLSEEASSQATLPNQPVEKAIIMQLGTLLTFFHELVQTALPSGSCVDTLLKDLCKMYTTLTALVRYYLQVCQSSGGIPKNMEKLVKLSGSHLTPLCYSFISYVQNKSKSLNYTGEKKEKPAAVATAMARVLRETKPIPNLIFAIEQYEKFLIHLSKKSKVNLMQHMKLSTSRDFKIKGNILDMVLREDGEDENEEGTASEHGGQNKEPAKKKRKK
inactive: erlotinib 0.012 | [1] -0.031 | [2] -0.056 | [3] 0.013 | [4] 0.021 | [5] -0.001 | [6] -0.051 | [7] -0.008 | [8] -0.009 | IRAK-1-4 Inhibitor I 0.013 | ibrutinib -0.024 | [9] 0.022 | ralimetinib 0.02 | [10] -0.024 | [11] -0.038 | [12] -0.021 | [13] 0.026 | [14] 0.002 | [15] 0.033 | [16] 0.014

EIF2B4 isoform 2 (UniProt Q9UI10)
inactive: erlotinib 0.031 | [1] 0.027 | [2] 0.008 | [3] 0.041 | [4] 0.009 | [5] 0.013 | [6] -0.04 | [7] -0.006 | [8] -0.008 | IRAK-1-4 Inhibitor I 0.03 | ibrutinib 0.011 | [9] 0.011 | ralimetinib 0.009 | [10] -0.005 | [11] -0.036 | [12] -0.004 | [13] -0.036 | [14] 0.001 | [15] -0.005 | [16] 0.04

DVL2 (UniProt O14641)
inactive: erlotinib 0.012 | [1] -0.028 | [2] 0.011 | [3] -0.015 | [4] 0.03 | [5] -0.055 | [6] -0.029 | [7] 0.001 | [8] 0.067 | IRAK-1-4 Inhibitor I -0.073 | ibrutinib -0.032 | [9] 0.085 | ralimetinib 0.022 | [10] 0.032 | [11] -0.019 | [12] 0.028 | [13] -0.056 | [14] -0.072 | [15] 0.045 | [16] 0.11

GCN1 (UniProt Q92616)
UniProt Q92616, sequence (Q92616 whole entry, looked up): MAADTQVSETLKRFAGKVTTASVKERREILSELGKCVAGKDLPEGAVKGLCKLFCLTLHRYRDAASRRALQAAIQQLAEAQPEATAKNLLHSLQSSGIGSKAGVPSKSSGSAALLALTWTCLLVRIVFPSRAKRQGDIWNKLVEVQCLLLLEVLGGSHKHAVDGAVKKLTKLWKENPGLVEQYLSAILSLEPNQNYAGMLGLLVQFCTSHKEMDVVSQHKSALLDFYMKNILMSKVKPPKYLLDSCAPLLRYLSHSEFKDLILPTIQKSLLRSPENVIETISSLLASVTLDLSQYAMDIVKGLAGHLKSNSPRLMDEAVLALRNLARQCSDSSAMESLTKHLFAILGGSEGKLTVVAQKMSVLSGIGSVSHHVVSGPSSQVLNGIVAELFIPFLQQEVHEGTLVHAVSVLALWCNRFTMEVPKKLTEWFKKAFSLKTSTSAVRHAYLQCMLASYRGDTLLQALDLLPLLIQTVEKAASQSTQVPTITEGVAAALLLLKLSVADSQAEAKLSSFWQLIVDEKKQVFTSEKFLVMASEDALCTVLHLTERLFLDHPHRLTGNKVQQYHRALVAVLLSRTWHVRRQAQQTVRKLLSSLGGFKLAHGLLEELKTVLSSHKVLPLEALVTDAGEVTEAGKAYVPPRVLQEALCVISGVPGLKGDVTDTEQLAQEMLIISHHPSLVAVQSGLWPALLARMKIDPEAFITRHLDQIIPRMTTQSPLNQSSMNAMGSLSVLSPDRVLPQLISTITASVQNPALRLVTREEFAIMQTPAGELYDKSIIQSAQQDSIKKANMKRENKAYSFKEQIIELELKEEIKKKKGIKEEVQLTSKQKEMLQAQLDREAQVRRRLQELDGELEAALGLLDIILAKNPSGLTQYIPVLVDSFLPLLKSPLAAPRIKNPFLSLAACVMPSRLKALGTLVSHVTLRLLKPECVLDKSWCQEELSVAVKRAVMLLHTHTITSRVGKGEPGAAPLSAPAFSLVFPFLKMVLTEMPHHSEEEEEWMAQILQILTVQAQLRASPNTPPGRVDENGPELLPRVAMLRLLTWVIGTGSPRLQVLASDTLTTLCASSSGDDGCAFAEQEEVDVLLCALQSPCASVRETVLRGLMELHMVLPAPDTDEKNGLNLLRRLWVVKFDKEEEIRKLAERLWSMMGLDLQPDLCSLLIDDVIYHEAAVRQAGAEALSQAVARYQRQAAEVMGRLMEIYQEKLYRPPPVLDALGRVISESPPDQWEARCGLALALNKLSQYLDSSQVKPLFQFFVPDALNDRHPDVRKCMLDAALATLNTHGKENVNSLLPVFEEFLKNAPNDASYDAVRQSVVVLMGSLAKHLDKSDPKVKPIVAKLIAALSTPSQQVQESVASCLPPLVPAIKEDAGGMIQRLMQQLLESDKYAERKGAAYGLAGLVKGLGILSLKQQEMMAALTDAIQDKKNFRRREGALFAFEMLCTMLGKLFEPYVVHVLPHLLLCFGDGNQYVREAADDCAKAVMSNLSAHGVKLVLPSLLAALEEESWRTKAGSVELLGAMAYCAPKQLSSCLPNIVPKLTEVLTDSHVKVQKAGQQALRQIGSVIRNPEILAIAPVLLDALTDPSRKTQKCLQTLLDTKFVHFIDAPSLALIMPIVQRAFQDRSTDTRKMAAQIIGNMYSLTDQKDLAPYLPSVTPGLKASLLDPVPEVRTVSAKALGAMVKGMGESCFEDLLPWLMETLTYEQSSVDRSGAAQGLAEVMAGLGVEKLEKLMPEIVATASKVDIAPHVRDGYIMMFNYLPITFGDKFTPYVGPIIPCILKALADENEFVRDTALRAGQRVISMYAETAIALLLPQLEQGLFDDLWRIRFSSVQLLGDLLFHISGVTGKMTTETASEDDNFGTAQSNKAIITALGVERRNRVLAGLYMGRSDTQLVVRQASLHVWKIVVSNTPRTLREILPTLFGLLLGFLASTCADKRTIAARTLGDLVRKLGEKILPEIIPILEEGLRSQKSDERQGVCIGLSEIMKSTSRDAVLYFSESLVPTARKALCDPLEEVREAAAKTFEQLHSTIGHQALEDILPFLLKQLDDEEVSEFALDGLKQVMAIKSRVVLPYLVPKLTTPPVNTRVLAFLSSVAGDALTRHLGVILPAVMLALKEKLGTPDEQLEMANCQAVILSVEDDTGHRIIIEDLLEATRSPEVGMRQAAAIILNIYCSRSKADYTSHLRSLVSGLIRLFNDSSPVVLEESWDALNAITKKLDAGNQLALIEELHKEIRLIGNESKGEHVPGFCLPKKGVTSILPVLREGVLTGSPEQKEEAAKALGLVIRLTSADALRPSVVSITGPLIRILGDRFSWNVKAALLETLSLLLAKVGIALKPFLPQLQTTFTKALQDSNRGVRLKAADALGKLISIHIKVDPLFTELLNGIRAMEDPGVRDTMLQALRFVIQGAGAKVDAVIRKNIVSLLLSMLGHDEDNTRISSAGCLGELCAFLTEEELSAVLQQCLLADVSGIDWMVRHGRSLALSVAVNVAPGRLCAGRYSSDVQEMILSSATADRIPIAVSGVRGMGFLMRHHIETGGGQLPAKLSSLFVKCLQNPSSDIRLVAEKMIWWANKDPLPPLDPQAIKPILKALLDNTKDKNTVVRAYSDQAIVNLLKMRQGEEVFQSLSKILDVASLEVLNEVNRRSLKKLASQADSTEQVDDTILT
inactive: erlotinib 0.048 | [1] 0.066 | [2] -0.086 | [3] 0.022 | [4] 0.054 | [5] 0.026 | [6] -0.016 | [7] -0.008 | [8] 0.003 | IRAK-1-4 Inhibitor I 0.008 | ibrutinib 0.016 | [9] 0.008 | ralimetinib 0.064 | [10] 0.028 | [11] -0.031 | [12] -0.016 | [13] -0.01 | [14] 0.008 | [15] 0.075 | [16] 0.026
